Source: PubChem
The list is not random: actives were taken first. Their share in the collection is about 2.9%.
SMARCA2 activ – increases SMARCA2 function in MMTV reporter cells. 370,000 tested, 1% active. activation, % at 9.1 µM. MG213 cells, MMTV-luciferase reporter, dexamethasone, overnight. AID 652017; in the data active means activation above about 7.8%;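 further: 0% = vehicle wells and 100% = reference activator wells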
FAS TE block – FAS thioesterase (human) inhibition; P49327; recombinant FAS-TE, OMFH fluorogenic substrate, fluorescence endpoint; inhibition, % at 15 µM; 360,000 tested, 0.67% active; AID 602261;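 active means compounds whose normalised, plate-corrected inhibition of enzyme fluorescence in the single-dose primary screen is 50% or more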;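 further: 0% = DMSO with enzyme and 100% = substrate without enzyme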
GAA850 FXN act – increases GAA850 frataxin promoter reporter activity; activation, % at 6 µM; AID 540364; HEK293 lucGAA850 FXN promoter luciferase reporter, 24 h; percent of 10 µM SAHA response; 360,000 tested, 0.56% active;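 active means activation above the average of all compounds screened plus 3 SD, cutoff fixed separately per campaign, cut at about 7.5% in these data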;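 further: 0% = DMSO wells and 100% = 10 µM SAHA wells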
proKLK7 act – activates the human kallikrein-7 zymogen. AID 652039. P49862. 370,000 tested, 0.9% active. purified proKLK7, EDANS-DABCYL substrate fluorescence; 100% is mature enzyme control, 0% vehicle. activation, % at 7 µM;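 active means activation above the mean of all tested compounds plus 3 SD, computed per campaign excluding outliers beyond control limits, cut at about 13% in these data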
GAA30 counter – GAA30 FXN promoter activation counter-screen; shares compounds with GAA850 FXN act; HEK293 lucGAA30 FXN promoter luciferase, 24 h; DMSO = 0%, 5 µM ipriflavone = 100%; activation, % at 6 µM; 1,900 tested, 66% active; AID 588350;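 active means mean activation above the mean of solvent-only control wells plus 3 SD, cut at about 22% in these data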;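 further: counterscreen of GAA850 promoter hits where activity marks nonselective or luminescence artifacts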
GAA850 confirm – confirmation of GAA850 frataxin (FXN) promoter activators | activation, % at 6 µM | shares compounds with GAA850 FXN act | 1,900 tested, 86% active | AID 588351 | HEK293 lucGAA850 FXN promoter luciferase reporter, 24 h; 100% = activation by SAHA;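 active means mean activation above a set limit taken from the primary screen, cut at about 8% in these data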;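 further: 0% = DMSO wells and 100% = 10 µM SAHA wells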
SMARCA2 conf – confirmation of SMARCA2 (BRM) function activators; shares compounds with SMARCA2 activ; MG213 cells, MMTV-luciferase with dexamethasone, luminescence, overnight; MG213 cells expressing E1A, Rb sequestered; DMSO wells 0%, reference activator 100%; activation, % at 9.1 µM; 3,500 tested, 30% active; AID 652260;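 active means activation above its plate's cutoff, the mean activation of tested wells plus 3 SD, cut at about 7.9% in these data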
GAL4-VP16 Luc – activates GAL4-VP16 luciferase, flagging SMARCA2 activator hits. shares compounds with SMARCA2 activ. HEK293 GAL4-VP16 pG5luc reporter, luciferase luminescence; scaled: DMSO wells 0%, SAHA wells 100%. activation, % at 9.1 µM. 3,500 tested, 41% active;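 active means activation above the solvent-only control well mean plus 3 SD, averaged across control plates, cut at about 5.2% in these data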
KLK7 act conf – proKLK7 activation, confirmation; shares compounds with proKLK7 act; purified proKLK7, EDANS-DABCYL substrate fluorescence; scaled: vehicle 0, mature enzyme 100; activation, % at 7 µM; 3,200 tested, 68% active;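 active means activation, as change over the incubation, above the mean of all tested compounds plus 3 SD, cut at about 13% in these data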
EDANS-DABCYL int – counter-screen for kallikrein-7 activators: EDANS-DABCYL optical interference; shares compounds with proKLK7 act; EDANS-DABCYL substrate fluorescence interference, no enzyme, 4 h; solvent 0%, active enzyme control 100%; 3,200 tested, 80% active; activation, % at 7 µM;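 active means activation above the all-compound mean plus 3 SD, ignoring values outside control-based bounds, cut at about 4.8% in these data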;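 further: value is the 4 h activation minus the activation read at time zero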
* marks the source's active call; other numbers are inactive results; . = no result shown; ! = a repeat was not active.

SMILES	SMARCA2 activ	FAS TE block	GAA850 FXN act	proKLK7 act	GAA30 counter	GAA850 confirm	SMARCA2 conf	GAL4-VP16 Luc	others
Cc1ccc(-c2cc(N)n(-c3ccccc3)n2)cc1	4.3	1.2	4.5	-0.4	.	.	.	.
COc1cc(CN2CCCC(CO)(Cc3ccccc3)C2)ccc1O (stereo unspecified)	-1.1	-5.5	-0.4	-0.7	.	.	.	.
Cn1c2ccccc2c(=O)c2ccc(C#CC3(N)CCCCC3)cc21	19.0*	0.7	10.5*	-23.4	48.9*	45.7*	43.8*	19.2*
NS(=O)(=O)c1ccc(NC(=O)N2c3ccccc3Sc3ccccc32)cc1	2.0	.	-0.2	-0.1	.	.	.	.
O=C(NCCc1ccc(F)cc1)c1coc(=O)c(Br)c1	27.1*	-0.4	10.2*	12.7*	-5.6	17.0*	-8.2	4.4	KLK7 act conf=30.2*;EDANS-DABCYL int=29.4*
Nc1ccc2nc(-c3cccnc3)[nH]c2c1	6.0	-9.1	0.1	-0.4	.	.	.	.
Cn1c(CN2CCOCC2)nnc1SCc1ccccc1	-2.8	-7.2	0.7	0.5	.	.	.	.
O=C(Nc1cccc(S(=O)(=O)Nc2ccccc2Cl)c1)c1ccc(Cl)nc1	-7.9	-3.2	-4.5	-0.6	.	.	.	.
COc1cc(/C=C2\Oc3cc(O)ccc3C2=O)ccc1O	10.2*	-8.5	8.3*	54.6*	93.7*	37.9*	17.5*	10.4*	KLK7 act conf=35.8*;EDANS-DABCYL int=35.5*
CCOCCCNC(=O)/C(C#N)=C/c1ccc([N+](=O)[O-])o1	12.3*	15.0	10.9*	0.7	-45.0	-11.7	-15.6	1.9
c1ccc2c(c1)nnn2-c1ncnc2sccc12	11.6*	7.0	10.2*	-0.5	93.1*	30.6*	9.9*	5.1
COc1cc(-c2cnc3c(NC=O)cc(-c4ccc(N5CCN(C)CC5)cc4)cn23)cc(OC)c1OC	8.5*	-3.8	10.8*	-0.6	109.5*	51.2*	9.3*	13.6*
COc1ccc(N2C(=O)C3C(C2=O)C(C(=O)c2ccc(Cl)cc2)N2CCCC32)cc1 (stereo unspecified)	12.3*	10.9	8.4*	-0.2	11.0	3.7	2.2	-1.4
COc1cccc(-c2cnc(C(O)c3ccc(C)c(F)c3)[nH]2)c1 (stereo unspecified)	.	1.0	0.9	.	.	.	.	.
CCN(CC(=O)Nc1cc(Cl)ccc1C)C(=O)Cc1ccsc1	0.0	0.1	1.8	-0.7	.	.	.	.
O=C1CSc2ccc(C(=O)NCCC3=CCCCC3)cc2N1	9.8*	25.1	7.8*	0.1	76.5*	24.0*	1.3	6.8*
CCC(NC(=O)/C(=C\c1ccc2c(c1)OCO2)NC(C)=O)C(=O)O (stereo unspecified)	-0.2	-9.6	0.6	0.2	.	.	.	.
COc1ccc(-c2cn3cccc(C)c3n2)cc1Br	10.0*	0.5	8.4*	0.1	119.6*	37.5*	6.8	14.3*
CC(=O)Nc1ccc(NC(=O)C2CCCCC2C(=O)O)cc1 (stereo unspecified)	-1.7	-7.2	-0.3	0.2	.	.	.	.
O=C(C=Cc1ccccc1)CC(c1ccccc1)N1CCOCC1 (stereo unspecified)	8.8*	1.1	7.8*	-1.0	36.4*	39.9*	7.2	2.8
CC(=O)Nc1ncnc2c1c(-c1ccc(Cl)cc1)nn2C(C)(C)C	-1.4	2.9	10.8*	13.4*	19.5	10.4*	.	.	KLK7 act conf=1.3;EDANS-DABCYL int=0.3
O=C(Oc1c(CN2CCOCC2)cc(Cl)c2cccnc12)c1ccccc1F	39.3*	3.0	7.7*	0.2	11.6	14.0*	12.8*	0.7
Cc1ccc2nc3ccc(N4CCCCCCC4)nn3c(=O)c2c1	4.0	3.2	1.2	2.2	.	.	.	.
Cc1ccc(/C=C/c2nc3ccccc3[nH]2)o1	6.7	0.5	8.9*	20.7*	114.0*	38.5*	.	.	KLK7 act conf=31.4*;EDANS-DABCYL int=30.1*
COc1ccc2c(CC(=O)O)cc(=O)oc2c1	2.3	-6.6	1.6	-1.3	.	.	.	.
SMILES	SMARCA2 activ	FAS TE block	GAA850 FXN act	proKLK7 act	GAA30 counter	GAA850 confirm	SMARCA2 conf	GAL4-VP16 Luc	others
CC(C)NC(=O)CS(=O)(=O)c1ccccc1	-0.1	-13.4	-0.2	0.0	.	.	.	.
CCCCCn1c(=NC(=O)c2ccco2)c(C(=O)OCC)cc2c(=O)n3ccccc3nc21	2.4	33.9	8.0*!	23.7*	6.7	9.0*	.	.	KLK7 act conf=32.6*;EDANS-DABCYL int=38.0*
COc1cc(/C=C/c2ccc3cccc(O)c3n2)cc(Br)c1OC	8.4*	15.4	9.2*	1.4	-46.0	-0.7	-13.4	34.1*
COc1ccc(-c2nc3ccccc3s2)cc1NC(C)=O	9.7*	2.7	8.4*	1.7	123.5*	39.6*	6.9	13.5*
CCOC(=O)/C(C#N)=C(\O)c1ccc(NC(=O)c2ccc([N+](=O)[O-])cc2)cc1	-3.1	2.0	0.3	-0.1	.	.	.	.
COc1cccc(NC(=O)N(C)C[C@@H]2OCc3cn(nn3)CCCC(=O)N([C@H](C)CO)C[C@H]2C)c1	-4.4	-8.3	0.2	0.0	.	.	.	.
COc1cccc(/C=C/c2ccc3cccc(O)c3n2)c1	14.1*	15.7	8.7*	1.5	3.6	29.2*	-3.3	23.1*
NNc1nc2c(-c3ccc(Cl)cc3)nnn2c2ccccc12	8.4*	-4.3	8.2*	0.8	128.8*	37.5*	7.2	10.9*
CCc1c(O)c(-c2ccccc2)c(=O)n(-c2ccccn2)c1-c1ccccc1	-5.5	-4.2	1.3	1.0	.	.	.	.
c1ccc2c(c1)C1=NCCN1c1ccccc1-2	23.8*	-6.7	32.8*	-2.2	5.7	150.3*	371.5*	3.6
CCCCn1c(=NC(=O)c2cccnc2)c(C(=O)OCC)cc2c(=O)n3ccccc3nc21	-0.8	31.4	-1.2	4.4	.	.	.	.
Cc1ccc2nc3ccc(N4CCN(C)CC4)nn3c(=O)c2c1	6.1	-2.6	8.2*	39.6*	115.6*	34.4*	.	.	KLK7 act conf=12.1;EDANS-DABCYL int=12.9*
COc1cccc2sc3cc(NCc4ccc(C)o4)ccc3c(=O)c12	3.5	7.4	7.7*	42.9*	87.9*	34.2*	.	.	KLK7 act conf=38.4*;EDANS-DABCYL int=38.9*
Cc1ccc(C(OC(=O)c2ccco2)C(=O)NCc2cccs2)cc1 (stereo unspecified)	3.4	-0.4	-0.5	0.1	.	.	.	.
